Results filed as inconclusive are left out. Calls of active or inactive are those of the source. Calls come from the whole dose curve; as a rule, active = well fitted inhibition curve with a large enough effect; inconclusive = small, poorly fitted or top-dose-only effect, or effect the other way; inactive = flat fitted curve, though single readings scatter.
biological target: Ubiquitin carboxyl-terminal hydrolase 2 (Homo sapiens) (UniProt O75604); assay: Confirmation Assay for Inhibitors of Ubiquitin-specific Protease USP2a Using CHOP2 as the Reporter; conditions: USP2 core, Ub-CHOP2 coupled reporter fluorescence; series mostly up to 38.3 µM; activity change, negative = inhibition: at the top concentration; note: nearly all actives have a fitted effect of over 55% in size;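 for activity change, negative = inhibition: plate controls were DMSO wells for no effect and full inhibition by NEM control for full effect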
How it was run: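 USP2 core (10 nM final) was preincubated with compound for 30 min at RT in Tris-HCl pH 8.0, CaCl2, beta-mercaptoethanol, CHAPS. Ub-CHOP2 and reporter substrate (25 nM final each) were added, and fluorescence (Ex 485/Em 531 nm) was read after 60 min.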
Potency is the fitted concentration of half-maximal effect.

Ubiquitin carboxyl-terminal hydrolase 2 (Homo sapiens), sequence (O75604 whole entry, looked up): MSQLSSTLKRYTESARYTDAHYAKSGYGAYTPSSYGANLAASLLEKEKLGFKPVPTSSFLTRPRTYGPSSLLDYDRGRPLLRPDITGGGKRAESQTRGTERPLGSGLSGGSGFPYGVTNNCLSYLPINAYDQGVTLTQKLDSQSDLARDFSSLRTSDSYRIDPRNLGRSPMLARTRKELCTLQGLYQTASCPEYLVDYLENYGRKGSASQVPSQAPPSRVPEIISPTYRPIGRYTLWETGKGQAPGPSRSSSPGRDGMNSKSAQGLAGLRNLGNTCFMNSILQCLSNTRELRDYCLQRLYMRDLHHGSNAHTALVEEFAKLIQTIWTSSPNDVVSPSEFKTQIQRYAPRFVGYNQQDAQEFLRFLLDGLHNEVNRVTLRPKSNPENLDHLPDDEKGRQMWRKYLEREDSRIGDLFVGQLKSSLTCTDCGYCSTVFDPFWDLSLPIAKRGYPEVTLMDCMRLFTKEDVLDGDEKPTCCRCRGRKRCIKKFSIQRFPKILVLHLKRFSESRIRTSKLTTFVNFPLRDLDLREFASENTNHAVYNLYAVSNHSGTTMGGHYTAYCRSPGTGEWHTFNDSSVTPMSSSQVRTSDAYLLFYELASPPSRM

Row | SMILES | activity change, negative = inhibition | Potency
1 | O=C(Nc1nnc(-c2ccco2)s1)C1CCCCC1 | 0.407% (inactive) | 
2 | O=C(Nc1ccncc1)c1ccc(S(=O)(=O)Nc2ccccc2)cc1 |  | 14.7 µM (active)
3 | Cc1ccc2c(c1)c1c3n2CCN(C(=O)Cn2c(-c4ccccc4)noc2=O)C3CCC1 (stereo not given) | -6.27% (inactive) | 
4 | C(=N\N(c1ccccc1)c1ccccc1)/c1ccccn1 | 3.64% (inactive) | 
5 | C#CCOCCOCCOCCNc1nc(N2CCN(C(=O)CCCCCCCCCCNC(=O)[C@H]([C@@H](C)CC)n3cc(CCCCCN)nn3)CC2)nc(N2CCN(C(=O)CCCCCCCCCCNC(=O)[C@H]([C@@H](C)CC)n3cc(CCCCN=C(N)N)nn3)CC2)n1 |  | 6.56 µM (active)
6 | CC(C)CC(=O)NC(=S)Nc1nc(-c2ccc(Cl)cc2)cs1 | 2.55% (inactive) | 
7 | COC(=O)C1CCN(C(=O)COC(=O)CC(NC(N)=O)c2ccc(Cl)cc2)CC1 (stereo not given) | 1.45% (inactive) | 
8 | CC(=O)c1ccc(Nc2ncnc3c2oc2ccccc23)cc1 | 6.35% (inactive) | 
9 | O=C1Nc2ccccc2SC(c2ccccc2)C1O (stereo not given) |  | 13.1 µM (active)
10 | O=C(c1ccccc1)N1CCN(C(=O)N2CCCCC2)CC1 | -1.38% (inactive) | 
11 | COc1ccc(NC(=O)CSc2nnc(-c3ccccc3Cl)n2Cc2ccco2)c(OC)c1 | 0.298% (inactive) | 
12 | O=C(CCCN1C(=O)c2ccccc2C1=O)NC1=NCCS1 | 3.31% (inactive) | 
13 | COCc1cc(C)nc(OCC(=O)N/N=C\c2cc(C)n(-c3cccc(C(F)(F)F)c3)c2C)c1C#N | 0.0262% (inactive) | 
14 | Cc1cc(N2CCOCC2)nc(SCC(=O)c2ccc(Cl)cc2)n1 | 5.19% (inactive) | 
15 | COc1ccc(CC(NC(C)=O)C(=O)NC2CCN(c3nc(C)cc(C)c3C#N)CC2)c(OC)c1 (stereo not given) | -0.456% (inactive) | 
16 | CN1CCN(Cc2c(O)ccc3c(=O)c(Oc4ccccc4Cl)c(C(F)(F)F)oc23)CC1 | 4.61% (inactive) | 
17 | O=C(Oc1ccccc1C(=O)Nc1ccccc1)c1ccccc1Br | 1.52% (inactive) | 
18 | COc1ccc(OCC(=O)NCCNC(=O)c2cccnc2)cc1 | 1.94% (inactive) | 
19 | CCCn1c(NC(=O)c2ccc(Br)cc2)nc2ccccc21 | -2.73% (inactive) | 
20 | O=C(COc1ccccc1)NCc1nnc(SCC(=O)Nc2nccs2)n1-c1ccccc1 | -4.3% (inactive) | 

Row | SMILES | activity change, negative = inhibition | Potency
21 | c1ccc(Nc2c3c(nc4ncnn24)CCC3)cc1 | 1.21% (inactive) | 
22 | CC(C)C(C(=O)O)N1C(=O)/C(=C/C=C/c2ccco2)SC1=S (stereo not given) |  | 6.56 µM (active)
23 | O=C(CSc1nc2ccccc2s1)NCCCN1CCOCC1 | 3.93% (inactive) | 
24 | COC(=O)c1c(O)c2c([nH]c1=O)CCCC2 | 0.537% (inactive) | 
25 | C#CCOCCOCCOCCNc1nc(N2CCN(C(=O)CCCCCCCCCCNC(=O)[C@@H](CCSC)n3cc(CCO)nn3)CC2)nc(N2CCN(C(=O)CCCCCCCCCCNC(=O)[C@H](CCCN=C(N)N)n3cc(C[C@@H](C)CC)nn3)CC2)n1 |  | 13.1 µM (active)
26 | CCCCOC1(c2ccccc2)NC(=S)NN=C1c1ccccc1 (stereo not given) | 2.46% (inactive) | 
27 | Nc1ccc2nc(-c3cccc(-c4nc5ccc(N)cc5[nH]4)c3)[nH]c2c1 | -6.9% (inactive) | 
28 | O=S(=O)(NC1CCSc2ccccc21)c1ccccc1 (stereo not given) | -6.24% (inactive) | 
29 | COc1ccc(-c2nnn(CC(=O)N3CCOCC3)n2)cc1 | 5.99% (inactive) | 
30 | COc1ccc(OCC(=O)Nc2ccccc2OC)cc1 | 7.41% (inactive) | 
31 | Cc1noc(C)c1NC(=O)Nc1ccc2c(c1)C(=O)N([C@H](C)CO)C[C@H](C)[C@@H](CN(C)S(=O)(=O)c1ccccc1)O2 | -1.29% (inactive) | 
32 | CCn1c(SCC(=O)NCCc2ccccc2)nnc1-c1cccs1 | -0.464% (inactive) | 
33 | COc1cc(-c2nc(-c3ccc4c(c3)-c3ccccc3S4(=O)=O)c(-c3ccccc3)[nH]2)cc(OC)c1O | -1.03% (inactive) | 
34 | COc1cc(/C=C/[N+](=O)[O-])ccc1OCc1cccc(C(=O)O)c1 | -1.64% (inactive) | 
35 | Nc1ccccc1S(=O)(=O)NC1=NCCCCC1 | 2.55% (inactive) | 
36 | Cc1cc(Cl)ccc1NC(=S)NCCCN1CCCC1=O | -2.55% (inactive) | 
37 | O=C(Nc1nc(-c2ccco2)c(-c2ccco2)s1)C1CC(=O)N(c2ccc3c(c2)OCCO3)C1 (stereo not given) |  | 10.4 µM (active)
38 | Cc1ccccc1C(=O)Nc1ccc2nc3n(c(=O)c2c1)CCC3 | -1.25% (inactive) | 
39 | CS(=O)(=O)c1ccc(C(=O)Nc2nc(-c3ccco3)c(-c3ccco3)s2)cc1 | -4.86% (inactive) | 
40 | CCc1sc(/C=C(/C#N)C(N)=S)cc1[N+](=O)[O-] | -3.59% (inactive) | 

— PubChem BioAssay AID493168 (National Center for Advancing Translational Sciences (NCATS), 2011)
